The record followed here is PubChem BioAssay (NCATS).

Values joined by “and” are separate entries in the source; they are usually repeats but may differ in a detail not shown here. Equal values may be shown once. Results filed as inconclusive are left out. Active and inactive are the calls of the source. Unless noted, calls come from the whole dose curve; as a rule, active = well fitted curve in the direction sought with a large enough effect; inconclusive = small, poorly fitted or top-dose-only effect, or another doubt; inactive = no such curve, though single readings can be large; an effect the other way counts as inactive or inconclusive.

Assay [1] can be described thus: Stat Signaling Pathway (AID 446; active = well fitted curve in either direction with a large enough effect, not every such curve was filed as active;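 note: ME-180 cervical cancer cells given 40 pM IL-6 alongside compound; SIE-controlled beta-lactamase reporter measured as 460/530 nm FRET emission ratio; % is set by controls: 0 for no effect and ±100 for the full control effect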). In short, it runs like this:
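Normalization used AC90 stimulation (300 pM IL-6) and AC90 inhibition (125 nM pan-JAK inhibitor at 40 pM IL-6). The underlying signal is SIE-driven beta-lactamase in ME-180 cells after 5 h IL-6 exposure with compound.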

The target of assay [2] is Cytochrome P450 3A4 (Homo sapiens) (UniProt P08684). The assay is described as follows: qHTS Assay for Activators of Cytochrome P450 3A4 (AID 885). Note: nearly all actives have a fitted effect of over 65% in size. In short, it runs like this:
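Human CYP3A4 dealkylates Luciferin-PPXE to luciferin, which luciferase detection converts to light. Substrate was at its KM (25uM), buffer 200mM KPO4, reaction 60 min at RT.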
Background: In qHTS, concentration-response curves come from the screen itself.

For assay [3], the target named is Dual specificity protein kinase CLK4 (Homo sapiens) (UniProt Q9HAZ1). The assay is described as follows: qHTS Assay for Inhibitors of CDC-like Kinase 4 (ADP-Glo Assay) (AID 1771). Note: potency is the fitted concentration of half-maximal effect; nearly all actives have a fitted effect of over 70% in size. In short, it runs like this: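 ADP production was read by ADP-Glo luminescence after residual ATP depletion, following 1 h room-temperature reaction of 25 nM Clk4, 1 uM ATP and 100 uM RS peptide with MgCl2, EGTA, DTT and Triton X-100.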

Assay [4] is described as follows: HepG2 viability counterscreen (readout 1: protease activity) against the NCATS DSHEA and TCM libraries (AID 1794841).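 Note: cells exposed to compounds for about 24 h before the protease read; 0% is about no effect.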 In short, it runs like this: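 HepG2 cells (1,000 cells/well) attached ~4 h, then treated ~24 h at 37C with substances. Protease activity read by GF-AFC (25 uM final, 30 min, Ex/Em 380/510 nm); ATP content then by CellTiter-Glo luminescence.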
(In general: A counterscreen serves to expose hits that act by an unwanted route or on another target.)

A short description of assay [5]: Dual reporter qHTS for agonist of Pregnane X Receptor (hPXR) against the NCATS DSHEA and TCM libraries: Fluorescence readout (AID 1920058). Note: 0% is about no effect. In short, it runs like this:
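Viability readout (CellTiter-Fluor, 405/540 nm, 1 h) from agonist-mode PXR dual reporter in hPXR-Luc HepG2 cells. Substances ~24 h, 37 °C, 5% CO2; rifampicin reference, tetraoctyl ammonium bromide cytotoxic control.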

In assay [6] the target is Lysosomal acid glucosylceramidase (Homo sapiens) (UniProt P04062). Kind of assay: Glucocerebrosidase-p2 (AID 348; in the data active = potency below about 10 µM; note: potency is the fitted concentration of half-maximal effect). Particulars: purified GBA, blue fluorogenic substrate, 40 min. In short, it runs like this: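 Normal human glucocerebrosidase (0.2 nM) with blue fluorogenic substrate (80 uM final) in citrate/phosphate pH 5.9 with 10mM sodium taurocholate, 0.01% tween-20; 40 min RT, NaOH/glycine stop; fluorescence Ex 365/Em 440; AC50 from a titration from 0.6 nM upwards.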

Assay [7] addresses Cytochrome P450 1A2 (Homo sapiens) (UniProt P05177). Kind of assay: p450-cyp1a2 (AID 410; calls by dose curve). Summed up: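 Luminescent demethylation readout: Luciferin-ME (100uM, equal to Km) turned over by 20nM CYP1A2 for 60 min at room temperature after NADPH regeneration addition, following 10 min compound preincubation. Normalization used 57 uM furafylline as full inhibition.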
Assay [8] has as its target 3',5'-cyclic-AMP phosphodiesterase 4B (Homo sapiens) (UniProt Q07343). The assay is described as follows: qHTS Assay for Inhibitors of PDE-IV (AID 607; active = well fitted activation curve with a large enough effect in the main read-out, with a control signal flat, not every such curve was filed as active; note: % of control where 0% means no effect). In short, it runs like this: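 HEK293 ACTOne cells with CNG channel (1000/well), endogenous PDE4; membrane potential dye, compounds up to 22.9 uM final. Fluorescence Ex 535/Em 590; RO 20-1724 (100 uM final) as reference.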

Assay [9] has as its target Cytochrome P450 3A4 (Homo sapiens) (UniProt P08684). The assay is described as follows: qHTS Assay for Inhibitors and Substrates of Cytochrome P450 3A4 (AID 884). Note: series mostly up to about 57 µM; % is set by controls: 0 for no effect and ±100 for the full control effect; nearly all actives have a fitted effect of over 50% in size. In short, it runs like this: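 Luminescent readout of luciferin produced by CYP3A4 (20 nM) dealkylation of Luciferin-PPXE, 25 uM (its KM). NADPH-driven reaction ran 60 min at RT after 10 min compound preincubation; data scaled to 57 uM ketoconazole as 100% inhibition.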

The target of assay [10] is Estrogen receptor (Homo sapiens) (UniProt P03372). Kind of assay: qHTS assay for small molecule antagonists of estrogen receptor alpha signaling (AID 588513; active = well fitted curve in the direction sought with a large enough effect in the signal ratio, with a control signal flat, not every such curve was filed as active; the % refers to the signal ratio; note: % is set by controls: 0 for no effect and ±100 for the full control effect). Summed up: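 ER-alpha-UAS-bla GripTite HEK 293 cells in medium with 2% charcoal/dextran-treated FBS were preincubated 4 h at 37 C, dosed with compound (1:2 titration), stimulated with 0.5nM 17-beta-estradiol for 18 h, then read by CCF4 beta-lactamase fluorescence.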

Assay [11] deals with Peroxisome proliferator-activated receptor gamma (Homo sapiens) (UniProt P37231). The assay is described as follows: qHTS assay for small molecule agonists of peroxisome proliferator-activated receptor gamma signaling (AID 588536; active = well fitted curve in the direction sought with a large enough effect in the signal ratio, with a control signal flat, not every such curve was filed as active; the % refers to the signal ratio;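 note: 0% = DMSO basal wells and 100% = rosiglitazone at 2 µM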). Summed up:
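Cells were plated and held 6–6.5 h at 37 C, then compounds were added as a titration series. After a further 16 h, CCF4 dye was loaded for 2 h at room temperature and emission at 460/530 nm recorded.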

A short description of assay [12]: qHTS assay for small molecule antagonists of retinoid X receptor alpha signaling (AID 588546; active = well fitted inhibition curve with a large enough effect in the signal ratio, with a control signal flat, not every such curve was filed as active; the % refers to the signal ratio;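 note: cells stimulated with 9-cis-retinoic acid as agonist; % is set by controls: 0 for no effect and ±100 for the full control effect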). The following applies: HEK293T RXRa-UAS-bla, beta-lactamase ratio, antagonist mode; measured here: W530 green channel, cytotoxicity proxy. In short, it runs like this: (§1)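 Beta-lactamase reporter inhibition, read as CCF4 fluorescence ratio (ex 405, em 460/530 nm) after 2 h at RT. HEK293T UAS-bla cells, 2500/well, were stimulated with 9-cis-RA at 500 or 100 nM final alongside test compound for 18 h at 37 C.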

For assay [13], the target named is Retinoic acid receptor RXR-alpha (Homo sapiens) (UniProt P19793). The description is as above. Particulars: HEK293T RXRa-UAS-bla, beta-lactamase ratio, antagonist mode. Summed up: as §1
The nature of assay [14]: qHTS assay for small molecule activators of the p53 signaling pathway (AID 651743; active = well fitted activation curve with a large enough effect in the signal ratio, not every such curve was filed as active; the % refers to the signal ratio; note: series mostly up to about 92 µM; % of control where 0% means no effect). Particulars: HCT-116 p53RE-bla, beta-lactamase FRET ratio, 16 h; activation: stronger effect = higher value. Summed up: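 Following 16 hours of compound exposure at 37 C, HCT-116 cells bearing the p53RE-bla reporter were loaded with LiveBLAzer B/G FRET substrate for 2 hours at room temperature and fluorescence intensity was recorded.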

The target of assay [15] is Peroxisome proliferator-activated receptor alpha (Homo sapiens) (UniProt Q07869). Kind of assay: qHTS assay for small molecule agonists of the peroxisome proliferator-activated receptor alpha (PPARalpha) signaling pathway (AID 651778). For max response: % of control where 0% means no effect. Note: potency is the fitted concentration of half-maximal effect. The following applies: PathHunter PPARalpha complementation, chemiluminescence, 6 h; max response: stronger effect = higher value. Summed up:
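Enzyme-fragment complementation assay in which ligand-bound PPARalpha translocates and forms an active enzyme that generates chemiluminescence. Cells were plated overnight, exposed to compound for 6 hr at 37 C, and then given detection reagent for 60 min at room temperature.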

Sequence of Peroxisome proliferator-activated receptor gamma (Homo sapiens) (P37231 whole entry, looked up): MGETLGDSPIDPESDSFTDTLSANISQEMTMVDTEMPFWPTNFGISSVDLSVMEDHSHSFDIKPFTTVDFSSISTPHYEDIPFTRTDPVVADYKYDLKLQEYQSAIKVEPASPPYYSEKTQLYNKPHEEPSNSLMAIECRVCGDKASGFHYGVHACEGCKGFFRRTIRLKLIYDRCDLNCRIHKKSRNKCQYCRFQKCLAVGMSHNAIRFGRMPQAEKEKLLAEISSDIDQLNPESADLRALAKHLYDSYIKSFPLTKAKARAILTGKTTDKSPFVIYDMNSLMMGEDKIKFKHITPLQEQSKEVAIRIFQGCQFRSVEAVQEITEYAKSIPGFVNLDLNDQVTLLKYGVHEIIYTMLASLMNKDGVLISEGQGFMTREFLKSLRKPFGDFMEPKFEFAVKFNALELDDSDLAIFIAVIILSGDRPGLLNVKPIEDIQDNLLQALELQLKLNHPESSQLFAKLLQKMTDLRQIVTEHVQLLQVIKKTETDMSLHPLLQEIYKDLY
Sequence of Peroxisome proliferator-activated receptor alpha (Homo sapiens) (Q07869 whole entry, looked up, the tested form may be a part): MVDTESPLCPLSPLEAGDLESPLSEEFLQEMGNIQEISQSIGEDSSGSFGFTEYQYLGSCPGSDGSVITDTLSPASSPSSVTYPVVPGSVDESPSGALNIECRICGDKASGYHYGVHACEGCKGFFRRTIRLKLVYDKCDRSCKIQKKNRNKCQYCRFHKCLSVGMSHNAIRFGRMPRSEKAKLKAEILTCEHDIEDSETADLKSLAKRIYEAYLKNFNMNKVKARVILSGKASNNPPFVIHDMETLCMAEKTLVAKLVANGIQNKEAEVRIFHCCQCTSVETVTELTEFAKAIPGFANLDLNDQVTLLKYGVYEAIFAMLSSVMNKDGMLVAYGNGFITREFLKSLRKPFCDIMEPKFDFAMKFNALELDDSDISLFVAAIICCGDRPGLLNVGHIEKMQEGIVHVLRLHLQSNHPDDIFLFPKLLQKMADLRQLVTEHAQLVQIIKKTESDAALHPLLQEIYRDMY
Sequence of Estrogen receptor (Homo sapiens) (P03372 whole entry, looked up): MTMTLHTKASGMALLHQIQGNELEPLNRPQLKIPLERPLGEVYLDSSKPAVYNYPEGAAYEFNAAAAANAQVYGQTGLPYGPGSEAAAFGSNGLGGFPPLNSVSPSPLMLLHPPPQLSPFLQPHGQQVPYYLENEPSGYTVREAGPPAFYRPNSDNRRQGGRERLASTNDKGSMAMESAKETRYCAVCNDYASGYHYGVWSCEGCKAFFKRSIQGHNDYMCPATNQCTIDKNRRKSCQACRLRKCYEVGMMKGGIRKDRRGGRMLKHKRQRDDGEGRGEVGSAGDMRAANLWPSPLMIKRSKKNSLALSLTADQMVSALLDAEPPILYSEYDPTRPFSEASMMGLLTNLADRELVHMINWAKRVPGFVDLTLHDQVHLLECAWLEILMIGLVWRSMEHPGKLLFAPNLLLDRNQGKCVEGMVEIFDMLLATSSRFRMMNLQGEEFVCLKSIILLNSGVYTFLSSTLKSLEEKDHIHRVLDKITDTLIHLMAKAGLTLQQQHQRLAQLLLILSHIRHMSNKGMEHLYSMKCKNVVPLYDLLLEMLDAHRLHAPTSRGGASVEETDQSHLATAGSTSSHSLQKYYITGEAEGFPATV
Sequence of Cytochrome P450 3A4 (Homo sapiens) (P08684 whole entry, looked up): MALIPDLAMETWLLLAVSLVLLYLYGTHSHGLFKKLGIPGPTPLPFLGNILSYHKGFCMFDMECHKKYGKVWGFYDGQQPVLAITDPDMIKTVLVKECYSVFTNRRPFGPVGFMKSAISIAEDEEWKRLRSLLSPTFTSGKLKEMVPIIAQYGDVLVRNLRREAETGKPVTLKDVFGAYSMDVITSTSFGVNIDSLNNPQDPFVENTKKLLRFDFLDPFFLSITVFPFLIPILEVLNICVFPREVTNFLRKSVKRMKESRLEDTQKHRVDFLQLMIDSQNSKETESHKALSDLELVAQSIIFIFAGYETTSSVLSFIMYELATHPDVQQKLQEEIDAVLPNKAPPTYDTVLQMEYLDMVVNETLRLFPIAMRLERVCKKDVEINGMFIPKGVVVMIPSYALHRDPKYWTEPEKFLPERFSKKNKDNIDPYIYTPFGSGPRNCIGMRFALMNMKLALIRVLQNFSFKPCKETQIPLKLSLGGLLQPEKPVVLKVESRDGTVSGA
Sequence of Retinoic acid receptor RXR-alpha (Homo sapiens) (P19793 whole entry, looked up): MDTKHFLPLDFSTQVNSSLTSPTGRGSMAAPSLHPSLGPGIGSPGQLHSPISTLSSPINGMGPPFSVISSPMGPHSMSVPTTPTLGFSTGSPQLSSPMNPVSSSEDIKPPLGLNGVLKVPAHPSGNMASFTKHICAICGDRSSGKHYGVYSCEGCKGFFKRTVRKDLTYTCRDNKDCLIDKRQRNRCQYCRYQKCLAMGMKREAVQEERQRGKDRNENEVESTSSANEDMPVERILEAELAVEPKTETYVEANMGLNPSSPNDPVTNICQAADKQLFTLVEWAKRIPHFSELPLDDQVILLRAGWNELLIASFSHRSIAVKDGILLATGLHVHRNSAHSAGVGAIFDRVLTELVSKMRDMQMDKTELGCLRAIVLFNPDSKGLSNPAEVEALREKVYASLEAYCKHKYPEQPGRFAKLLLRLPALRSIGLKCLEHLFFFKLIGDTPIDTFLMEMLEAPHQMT
Sequence of 3',5'-cyclic-AMP phosphodiesterase 4B (Homo sapiens) (Q07343 whole entry, looked up): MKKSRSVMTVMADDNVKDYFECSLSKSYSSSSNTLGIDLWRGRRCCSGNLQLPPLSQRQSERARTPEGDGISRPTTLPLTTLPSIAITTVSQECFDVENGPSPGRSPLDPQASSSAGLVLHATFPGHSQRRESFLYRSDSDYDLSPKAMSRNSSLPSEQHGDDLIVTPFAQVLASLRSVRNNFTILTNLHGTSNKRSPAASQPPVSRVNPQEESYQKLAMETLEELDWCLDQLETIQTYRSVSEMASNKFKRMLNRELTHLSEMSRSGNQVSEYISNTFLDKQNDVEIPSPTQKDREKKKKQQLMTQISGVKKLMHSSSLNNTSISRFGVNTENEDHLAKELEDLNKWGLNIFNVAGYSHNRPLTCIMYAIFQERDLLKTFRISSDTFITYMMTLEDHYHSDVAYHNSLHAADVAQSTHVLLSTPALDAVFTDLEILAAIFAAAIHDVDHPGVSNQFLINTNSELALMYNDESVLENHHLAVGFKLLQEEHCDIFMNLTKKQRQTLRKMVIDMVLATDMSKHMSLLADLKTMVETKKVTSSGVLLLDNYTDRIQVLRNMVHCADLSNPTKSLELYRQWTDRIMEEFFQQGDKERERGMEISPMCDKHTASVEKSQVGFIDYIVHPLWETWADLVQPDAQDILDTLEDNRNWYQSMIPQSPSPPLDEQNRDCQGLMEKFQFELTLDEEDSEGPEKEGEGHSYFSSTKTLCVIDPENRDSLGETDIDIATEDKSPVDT
Sequence of Dual specificity protein kinase CLK4 (Homo sapiens) (Q9HAZ1 whole entry, looked up): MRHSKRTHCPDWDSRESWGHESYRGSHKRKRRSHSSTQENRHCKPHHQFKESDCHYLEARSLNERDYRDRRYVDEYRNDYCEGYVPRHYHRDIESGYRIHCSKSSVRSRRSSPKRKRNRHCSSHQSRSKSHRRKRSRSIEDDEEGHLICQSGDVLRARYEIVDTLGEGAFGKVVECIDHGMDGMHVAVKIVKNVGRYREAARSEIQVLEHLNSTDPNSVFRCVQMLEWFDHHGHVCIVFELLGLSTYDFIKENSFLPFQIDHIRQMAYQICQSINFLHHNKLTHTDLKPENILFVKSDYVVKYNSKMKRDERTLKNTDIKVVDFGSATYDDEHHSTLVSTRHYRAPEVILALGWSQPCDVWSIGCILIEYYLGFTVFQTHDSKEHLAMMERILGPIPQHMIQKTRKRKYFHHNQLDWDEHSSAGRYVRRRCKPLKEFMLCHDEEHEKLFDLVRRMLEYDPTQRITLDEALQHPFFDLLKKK
Sequence of Cytochrome P450 1A2 (Homo sapiens) (P05177 whole entry, looked up): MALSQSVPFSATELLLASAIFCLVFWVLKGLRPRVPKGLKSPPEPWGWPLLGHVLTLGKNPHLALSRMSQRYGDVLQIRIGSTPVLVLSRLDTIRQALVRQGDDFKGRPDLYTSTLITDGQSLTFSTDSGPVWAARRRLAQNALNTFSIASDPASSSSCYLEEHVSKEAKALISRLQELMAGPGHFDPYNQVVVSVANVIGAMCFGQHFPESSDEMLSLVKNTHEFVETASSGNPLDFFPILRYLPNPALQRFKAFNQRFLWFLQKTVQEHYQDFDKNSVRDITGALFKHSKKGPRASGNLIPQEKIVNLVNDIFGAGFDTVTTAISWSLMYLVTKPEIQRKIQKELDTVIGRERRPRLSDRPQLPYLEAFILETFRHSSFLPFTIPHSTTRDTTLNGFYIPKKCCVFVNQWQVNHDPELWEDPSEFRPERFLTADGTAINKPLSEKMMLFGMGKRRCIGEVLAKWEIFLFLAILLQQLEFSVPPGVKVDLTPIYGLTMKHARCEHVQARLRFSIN
Sequence of Lysosomal acid glucosylceramidase (Homo sapiens) (P04062 whole entry, looked up): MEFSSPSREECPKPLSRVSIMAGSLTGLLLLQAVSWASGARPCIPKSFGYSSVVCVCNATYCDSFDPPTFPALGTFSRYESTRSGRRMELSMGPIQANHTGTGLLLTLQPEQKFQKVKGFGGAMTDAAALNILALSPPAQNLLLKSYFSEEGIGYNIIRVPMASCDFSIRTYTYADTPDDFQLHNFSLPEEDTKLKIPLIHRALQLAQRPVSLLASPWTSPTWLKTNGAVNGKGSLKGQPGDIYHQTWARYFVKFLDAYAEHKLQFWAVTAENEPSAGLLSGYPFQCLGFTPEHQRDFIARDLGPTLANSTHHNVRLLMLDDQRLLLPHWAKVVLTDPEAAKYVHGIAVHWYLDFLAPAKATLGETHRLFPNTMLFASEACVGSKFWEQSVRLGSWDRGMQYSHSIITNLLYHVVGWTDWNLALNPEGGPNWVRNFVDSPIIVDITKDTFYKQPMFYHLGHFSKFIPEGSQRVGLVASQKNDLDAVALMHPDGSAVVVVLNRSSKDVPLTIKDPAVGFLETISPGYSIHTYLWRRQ

Regarding `COc1ccccc1-c1nc(NC2CC2)c2ccccc2n1`, the molecule was classed as inactive in [1] and in assay [2]. Also, the Potency in [3] is 14.1 µM (active).

`O=C(/C=C/c1ccc(O)c(O)c1)O[C@@H]1CC(C(=O)O)=C[C@@H](O)[C@H]1O`: in [4], the molecule was called inactive.

On to `COc1ccc(C(=O)O)cc1`, for which the result in assay [4] and in assay [5] was inactive.

Consider `CC(C)=CCC[C@](C)(O[C@@H]1O[C@H](CO)[C@@H](O)[C@H](O)[C@H]1O)[C@H]1CC[C@]2(C)[C@@H]1[C@H](O)C[C@@H]1[C@@]3(C)CC[C@H](O[C@@H]4O[C@H](CO)[C@@H](O)[C@H](O)[C@H]4O[C@@H]4O[C@H](CO)[C@@H](O)[C@H](O)[C@H]4O)C(C)(C)[C@@H]3CC[C@]12C`, for which the molecule was classed as inactive in assay [4] and in assay [5].

With `Cc1ncc(COP(=O)(O)O)c(C)c1O`, the Potency in assay [6] was > 11.4 µM (inactive). Further, in assay [7], the activity change, negative = inhibition is -20.3% [at 11.4 µM] (inactive). Moreover, the Potency entry in [8] is “inactive”.

Consider `COc1ccc2[nH]cc(CCNc3ncncc3-c3cccc(C#N)c3)c2c1`, for which the outcome in assay [1] was inactive. Besides, in assay [8], the Potency result was “inactive”. Further, the Potency in assay [3] is 25.1 µM (active).

With `O=Cc1ccccc1O`, the outcome in assay [4] and in assay [5] was inactive.

For the molecule `CCCCCCCCCCCCCC(=O)O`, the Potency entry in assay [9] and in assay [10] was “inactive” in each case. Besides, the call in assay [11] and in [4] was inactive. The max response in assay [12] was 9.83% and 0.375%; in [13], -6.83% (inactive) and -2.87% (inactive). Also, the activation in assay [14] is -1.59% (inactive) and 5.08% (inactive). The Potency in assay [15] was 22.4 µM (active).

For the molecule `CCCCCCCC/C=C\CCCCCCCCCCCC(=O)O`, the molecule was classed as inactive in assay [4] and in assay [5].

With `COc1ccc(/C=C/c2cc(OC)cc(=O)o2)cc1`, the Potency entry in [10] was “inactive”. The molecule was classed as inactive in [11] and in assay [4]. The max response was 19.1% in assay [12], -3.53% (inactive) in assay [13] and 9.34% (inactive) in assay [15]. Further, the activation in [14] was 10.5% (inactive).

On to `O=C(OC[C@H]1O[C@@H](OC(=O)c2cc(O)c(O)c(O)c2)[C@H](OC(=O)c2cc(O)c(O)c(O)c2)[C@@H](OC(=O)c2cc(O)c(O)c(O)c2)[C@@H]1O)c1cc(O)c(O)c(O)c1`, for which the call in assay [4] and in assay [5] was inactive.

With `CC(=O)O[C@H]1[C@H](O[C@H]2CC[C@]34C[C@]35CC[C@]3(C)[C@@H]([C@@]6(C)CC[C@@H](C(C)(C)O)O6)[C@@H](O)C[C@@]3(C)[C@@H]5C[C@H](O[C@@H]3O[C@H](CO)[C@@H](O)[C@H](O)[C@H]3O)[C@H]4C2(C)C)OC[C@@H](O)[C@@H]1O`, the call in assay [4] was inactive.

On to `CC(C)[C@H](C)CC[C@@H](C)[C@H]1CC[C@H]2[C@@H]3CC=C4C[C@@H](O)CC[C@]4(C)[C@H]3CC[C@]12C`, for which the molecule was called inactive in assay [4] and in assay [5].

Turning to `O=C(O)c1ccccc1`, the Potency entry in assay [9] and in assay [10] was “inactive” in each case. The call in [11], in [4] and in assay [5] was inactive. The figures for the max response in [12], in [13] and in assay [15] were -4.31%, -3.53% (inactive) and -2.27% (inactive), respectively. In addition, the activation in assay [14] is 7.69% (inactive).

For the molecule `CC1(C)C2CCC1(C)C(O)C2` (centres undefined), the result in assay [4] and in assay [5] was inactive.
